# Cycloheximide cs: Cycloheximide Counterscreen for Small Molecule Inhibitors of Shiga Toxin; cell reporter, cycloheximide protein synthesis inhibition counterscreen; AID 2314, 2010; 12% of 300,000 active; max response, %; in the data active = max response mostly above about 13%, no sharp cut-off; inactive = mostly below about 14%; note: read at 38.3 µM for the half of the compounds with a filed dose; 0% is about no effect
# Pf growth 96h: Primary qHTS for delayed death inhibitors of the malarial parasite plastid, 96 hour incubation; P. falciparum luciferase reporter growth, 96 h; Potency, µM (top dose mostly 28.7 µM), for the others: at the top dose activity change, negative = inhibition, most hits filed as inhibitors; 6.9% of 320,000 active; AID 504834, 2011; note: potency is the fitted concentration of half-maximal effect; % is set by controls: 0 for no effect and ±100 for the full control effect
#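 P. falciparum expressing integrated firefly luciferase grown in erythrocytes (2% hematocrit, 0.05% parasitemia final) with compounds for 96 hours at 37 C, 5% CO2. Growth inhibition read as loss of luminescence after adding luciferase detection reagent.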
# Shiga toxin inh: A qHTS for Small Molecule Inhibitors of Shiga Toxin. Vero cells, Shiga toxin protein synthesis inhibition reporter. inhibition, % at 38.7 µM. 9.2% of 290,000 active. AID 2315, 2010; in the data active = inhibition mostly above about 28%, no sharp cut-off; inactive = mostly below about 43%; note: 0% is about no effect
# NS1 inh: qHTS Assay for Inhibitors of Influenza NS1 Protein Function. 0.4% of 270,000 active. Potency, µM (highest dose often 46.1 µM), for inactives: at the highest dose activity, positive = more growth; calls by dose curve; note: potency is the fitted concentration of half-maximal effect; actives are rising curves; nearly all actives have a fitted effect of over 50% in size
#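 Recovery from NS1-induced slow growth read by OD600 in budding yeast switched to galactose assay medium (pH 6.0, -URA) at 1:100 dilution. Compound 23 nl per well; the matching strain lacking NS1 serves as control.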
# Pf growth 48h: Primary qHTS for delayed death inhibitors of the malarial parasite plastid, 48 hour incubation. 5.9% of 310,000 active. Potency, µM (titrated, usually from 28.7 µM), without a hit: at the highest dose activity change, negative = inhibition, hits mostly inhibitors. P. falciparum luciferase growth in erythrocytes, 48 h; note: potency is the fitted concentration of half-maximal effect; % is set by controls: 0 for no effect and ±100 for the full control effect
#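 Luciferase-expressing parasites in RBCs, 2% Hct / 0.1% parasitemia final; RPMI 1640 + 0.5% Albumax; 37 C, 5% CO2, one generation; luminescence read-out, lower signal = inhibition.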
# * hit, by the source's call; ? = inconclusive; . = no result given. The list is not random: actives were taken first. Their share in the collection is about 21%. Unless noted, calls come from the whole dose curve; as a rule, active = well fitted inhibition curve with a large enough effect; inconclusive = small, poorly fitted or top-dose-only effect, or another doubt; inactive = no such curve, though single readings can be large or run the other way.
SMILES,Cycloheximide cs,Pf growth 96h,Shiga toxin inh,NS1 inh,Pf growth 48h
O=C(COc1coc(CN2CCCc3ccccc32)cc1=O)Nc1ccc([N+](=O)[O-])cc1,.,12%,.,.,0%
Cc1ccc(-c2nnc(-c3ccncc3)n2-c2ccc(C)cc2)cc1,20*,-16%,53*,4%,3%
C/C(Cl)=C/Cn1c(=O)c2c(nc(Br)n2Cc2ccccc2)n(C)c1=O,-2,?,-4,2%,?
CC(C)COc1ccc(C(=O)Nc2ccc(NC(=O)c3ccco3)cc2)cc1,0,-2%,-7,6%,13%
COc1cccc(C(=O)Nc2cc3c(cc2Cl)OCCCO3)c1,76*,311%,84*,-27%,249%
Cc1ccc(NC(=O)C2CCN(S(=O)(=O)c3ccc4c(c3)NC(=O)C(C)S4)CC2)cc1C (centres undefined),8,?,-6,28%,10µM*
Cc1ccc(N2CC(C(=O)NCCN3CCOCC3)CC2=O)cc1 (centres undefined),-9,2%,-3,12%,4%
CCCCOc1cccc(OCCCC)c1C(=O)Nc1cc(C)on1,0,25%,-9,-17%,2.1µM*
CN(C)/[N+]([O-])=N/Oc1cc(O/[N+]([O-])=N/N2CCCC2CO)c([N+](=O)[O-])cc1[N+](=O)[O-] (centres undefined),-3,.,-6,.,.
COCCn1c(SCc2cccnc2)nnc1-c1ccco1,7,9.3µM*,9,3%,23%
O=C(Nc1ccc(Cl)c(S(=O)(=O)N2CCCCC2)c1)c1cccnc1,.,?,.,.,12µM*
Cc1[nH]c2ccccc2c1C(=O)COC(=O)Cn1c(C(F)(F)F)nc2ccccc21,-3,-18%,-14,2%,9%
CC[C@H](C)[C@H](NC(=O)[C@H](CO)NC(=O)[C@@H](NC(=O)[C@H](CO)NC(=O)[C@@H](NC(=O)[C@H](CC(N)=O)NC(=O)[C@H](Cc1ccccc1)NC(=O)[C@H](CO)NC(=O)[C@H](CS)NC(=O)[C@H](CC(N)=O)NC(=O)[C@H](CCCCN)NC(=O)[C@@H](NC(=O)[C@H](CCC(=O)O)NC(=O)CN)[C@@H](C)CC)[C@@H](C)CC)[C@@H](C)O)C(=O)N[C@@H](CCCN=C(N)N)C(=O)O,-6,.,-3,.,.
O=C(CS(=O)(=O)c1cn(Cc2ccccc2Cl)c2ccccc12)N1CCOCC1,-2,32%,-7,-9%,-22%
S=C(NCC1CCCO1)Nc1ccc(Cl)cc1Cl (centres undefined),46*,?,143*,9%,77%
Cc1ccc(-c2cc(C(F)(F)F)nc(SCC(=O)c3cccc([N+](=O)[O-])c3)n2)cc1,-3,13µM*,-4,-9%,?
N=c1n(CCN2CCCCC2)c2ccccc2n1CC(=O)c1ccc(Cl)c(Cl)c1,2,2.6µM*,18,7%,1.5µM*
CCCC(=O)Nc1ccc(NC(=O)c2cc3ccccc3o2)c(OC)c1,38*,-21%,.,20%,45%
Cc1cc(NC(=O)NC(=O)c2cccc(OC(F)(F)C(F)F)c2)n[nH]1,27*,?,69*,7%,104%
CCC(=O)Nc1ccc2c(c1)nc(CCNC(=O)c1ccco1)n2C,-8,-19%,-8,10%,1%
COC(=O)c1ccc(NC(=O)Nc2ccc(F)c(Cl)c2)cc1,28*,-60%,49*,-53%,.
O=C(Nc1ccccc1)OCC(CN1CCCCC1)OC(=O)Nc1ccccc1 (centres undefined),-1,?,-5,.,?
CN(c1ccc(OCC(=O)N2CCCC2)cc1)S(=O)(=O)c1ccc(Cl)cc1,.,?,.,.,10µM*
O=C(CCC(=O)c1cccs1)NCCc1ccc(F)cc1,.,0%,.,.,15%
CCn1cc(CN2CCc3c([nH]c4ccccc34)C2c2cccc(O)c2)c(C)n1 (centres undefined),-1,-1%,-2,-6%,-17%
SMILES,Cycloheximide cs,Pf growth 96h,Shiga toxin inh,NS1 inh,Pf growth 48h
CC1(c2nnc(-c3cccc(Cl)c3)o2)CC(c2ccc(OC(F)(F)F)cc2)=NO1 (centres undefined),-1,140%,-3,-18%,67%
O=c1cc(Nc2cccc(Br)c2)[nH]c(=O)[nH]1,-2,12µM*,-4,.,-18%
CSc1ccc(/C=N/N2CCN(C)CC2)cc1,29*,68%,72,.,341%
O=[N+]([O-])c1cnn(-c2nc(-c3cccs3)cc(C(F)(F)F)n2)c1,-6,?,-9,.,10µM*
O=C(CSc1cc(Cl)ccc1Cl)NCC1CCCO1 (centres undefined),-2,10µM*,-3,-4%,14%
CCOC(=O)C1=C(C)N(C)C(=O)NC1c1cccc2ccccc12 (centres undefined),-1,7%,-6,-6%,2%
OC1CCCN(CC(O)COc2ccc(-c3ccccc3)cc2)C1 (centres undefined),23*,-26%,54*,2%,8%
CCOC(=O)C1=C(C)NC(=S)N(C(C)=O)C1c1ccc(Cl)cc1 (centres undefined),-3,1%,17,-21%,?
CCCCCCCNC(=O)COc1ccc2c(c1)C(=O)CC(C)(C)O2,-1,?,-5,-105%,.
Cc1ccc(O)c(-c2cc(C(F)(F)C(F)F)nc(-c3ccccc3)n2)c1,-2,8.3µM*,-9,?,?
CCOC(=O)c1cc(-c2ccc(C)cc2)n(CCC(=O)NCCCOC)c1C,1,.,5,4%,0%
Cc1ccc(OCC(=O)NCCCNC(=O)c2cccnc2)cc1,-4,-26%,-2,4%,-5%
Cc1cccc(NC(=O)c2onc3c2CCCC3)c1C,33*,174%,116*,-14%,183%
COc1ccc(NC(=O)c2ccc(Br)o2)cc1,36*,130%,96*,13%,198%
CC1CCN(C(=O)COC(=O)C2CCN(S(=O)(=O)c3c(Cl)cccc3Cl)CC2)CC1,.,0%,.,.,2%
O=C(Nc1cccc(-c2cccc(Cl)c2)c1)C1CCN(Cc2ccon2)CC1,-3,8.3µM*,-7,0%,14%
Cc1ccc2c(c1)N(CCC(=O)NCCCN1CCCC1)C(=O)C(C)O2 (centres undefined),-5,0%,8,24%,-6%
COC(=O)c1ccc(NC(=S)NCc2ccco2)cc1,12,?,29,0%,18%
O=C(NCc1cc([N+](=O)[O-])ccc1O)c1cc(-c2ccncc2)nc2ccccc12,-3,?,-7,15%,-24%
CCn1nccc1C(=O)Nc1ccc(C(=O)OC(C)C)cc1,24*,7%,.,-21%,26%
CC(C)C(NC(=O)c1ccc2c(c1)OCO2)C(=O)N/N=C\c1ccco1 (centres undefined),-4,38%,-3,2%,1%
CO/N=C/CC(=O)c1ccc(-c2ccccc2)cc1,18*,15%,70,-31%,6%
CCOc1ccc(N2C(=O)C3ON(c4ccccc4)C(c4cccs4)C3C2=O)cc1 (centres undefined),-4,68%,-10,2%,12µM*
